Laboratory results as given in PubChem BioAssay (EPA / NIEHS).
Calls of active or inactive are those of the source. The calls were made as follows: active = hit-call score of the fitted dose curve at least 0.9, where 1 is the maximum; inactive = score below 0.9.

Columns and labels:
[1] = read-out: Matrix Metallopeptidase 1 (MMP1), MMP1 (gene 4312); test: BSK_hDFCGF_MMP1: BioMAP Diversity Plus: hDFCGF Assay for Matrix Metallopeptidase 1 (MMP1) Biomarker Activity (AID 2283064); settings: primary human foreskin fibroblasts; actives raise or lower the signal
Outline: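 Human foreskin fibroblasts exposed to chemical for 24 h; MMP1 detected by ELISA, with DMSO as baseline for bidirectional fitting.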

[2] = read-out: Vascular cell adhesion molecule 1 (VCAM1), VCAM1 (gene 7412); test: BSK_hDFCGF_VCAM1: BioMAP Diversity Plus: hDFCGF Assay for Vascular cell adhesion molecule 1 (VCAM1) Biomarker Activity (AID 2283065); settings: primary human foreskin fibroblasts; actives raise or lower the signal;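 as to AC50: VCAM-1 protein level quantified by ELISA after 24 h chemical exposure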
Outline: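 Measured after 24 h chemical treatment of primary human skin fibroblasts, VCAM-1 was detected by ELISA and concentration-response analysed in both directions versus DMSO vehicle.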

[3] = read-out: Plasminogen activator inhibitor-1 (PAI1), SERPINE1 (gene 5054); test: BSK_hDFCGF_PAI1: BioMAP Diversity Plus: hDFCGF Assay for Plasminogen activator inhibitor-1 (PAI1) Biomarker Activity (AID 2283066); settings: primary human foreskin fibroblasts; actives raise or lower the signal
Outline: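 Human skin fibroblast cultures receive chemical for 24 h before PAI-1 is measured by ELISA; signal changes are fitted bidirectionally against DMSO-treated wells.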

[4] = read-out: Intercellular Adhesion Molecule 1 (ICAM1), ICAM1 (gene 3383); test: BSK_KF3CT_ICAM1: BioMAP Diversity Plus: KF3CT Assay for Intercellular Adhesion Molecule 1 (ICAM1) Biomarker Activity (AID 2283067); settings: primary human keratinocytes with fibroblasts; actives raise or lower the signal
Outline: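 Bidirectional curve fitting against a DMSO baseline was applied to ICAM-1 ELISA signal from primary human skin co-cultures harvested 24 h after treatment, with SRB staining of parallel wells for overt cytotoxicity.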

[5] = read-out: Interferon-gamma inducible Protein 10 (IP10), CXCL10 (gene 3627); test: BSK_KF3CT_IP10: BioMAP Diversity Plus: KF3CT Assay for Interferon-gamma inducible Protein 10 (IP10) Biomarker Activity (AID 2283068); settings: primary human keratinocytes with fibroblasts; actives raise or lower the signal
Outline: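 Signal is secreted/surface IP-10 by ELISA in a human primary skin co-culture of keratinocytes and foreskin fibroblasts, taken 24 h post-dosing; DMSO served as negative control.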

[6] = BSK_KF3CT_SRB: Viability Assessment in the BioMAP Diversity Plus: KF3CT Assay (AID 2283069); settings: primary human keratinocytes with fibroblasts;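 also: read 24 h after compound addition; fitted for both signal gain and loss against DMSO baseline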
Outline: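 Overt cytotoxicity is assessed as total protein by sulforhodamine B staining in parallel human skin co-cultures at 24 h after dosing. DMSO serves as negative control and baseline.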

[7] = read-out: Interleukin-1 alpha (IL1a), IL1A (gene 3552); test: BSK_KF3CT_IL1a: BioMAP Diversity Plus: KF3CT Assay for Interleukin-1 alpha (IL1a) Biomarker Activity (AID 2283070); settings: primary human keratinocytes with fibroblasts; actives raise or lower the signal
Outline: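 Readout is IL-1a level by ELISA, compared bidirectionally with DMSO as baseline. Cells: human keratinocytes co-cultured with foreskin fibroblasts, harvested 24 h post-dose.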

[8] = read-out: TIMP metallopeptidase inhibitor 2 (TIMP2), TIMP2 (gene 7077); test: BSK_KF3CT_TIMP2: BioMAP Diversity Plus: KF3CT Assay for TIMP metallopeptidase inhibitor 2 (TIMP2) Biomarker Activity (AID 2283071); settings: primary human keratinocytes with fibroblasts; actives raise or lower the signal
Outline: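 Measurements come from ELISA detection of TIMP-2 at 24 hours in a dosed human keratinocyte and foreskin fibroblast co-culture. DMSO serves as negative control and baseline.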

[9] = read-out: Transforming growth factor beta 1 (TGFb1), TGFB1 (gene 7040); test: BSK_KF3CT_TGFb1: BioMAP Diversity Plus: KF3CT Assay for Transforming growth factor beta 1 (TGFb1) Biomarker Activity (AID 2283072); settings: primary human keratinocytes with fibroblasts; actives raise or lower the signal
Outline: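 TGF-b1 ELISA on a 24 h dosed co-culture of human keratinocytes and foreskin fibroblasts; cytotoxicity tracked in parallel cultures by SRB staining.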

[10] = read-out: C-C motif chemokine 2 (Homo sapiens) (UniProt P13500); test: BSK_KF3CT_MCP1: BioMAP Diversity Plus: KF3CT Assay for Monocyte Chemoattractant Protein 1 (MCP1/CCL2) Biomarker Activity (AID 2283073); settings: primary human keratinocytes with fibroblasts; actives raise or lower the signal
Outline: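 Biomarker MCP-1 is measured by ELISA in primary human keratinocytes co-cultured with foreskin fibroblasts, 24 h after chemical treatment; DMSO serves as the negative control and activity baseline.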

Measured: AC50

CCCCC(CC)COC(=O)c1ccc(C(=O)OCC(CC)CCCC)c(C(=O)OCC(CC)CCCC)c1 (stereo not given)
not listed: [9] | [10]
inactive: all other assays above

c1ccc(C2CO2)cc1 (stereo not given)
not listed: [9] | [10]
inactive: all other assays above

Clc1ccc(Cl)c(Cl)c1
not listed: [9] | [10]
inactive: all other assays above

CC(C)(O)c1cnn2c(-c3ccc(F)c(-c4c(F)cccc4C#N)c3)cnc2n1
active: [1] 6.43 µM | [5] 23.2 µM | [6] 33.2 µM | [8] 31 µM | [9] 36 µM
inactive: [2] | [3] | [4] | [7]

C[C@]12C=CC3=C4CCC(=O)C=C4CC[C@H]3[C@@H]1CC[C@@H]2O
active: [2] 27.7 µM | [3] 0.164 µM
not listed: [10]
inactive: all other assays above

CCCCOC(=O)c1ccccc1C(=O)OCc1ccccc1
active: [2] 20 µM
inactive: all other assays above

Oc1ccc2ccc3cccc4ccc1c2c34
active: [2] 8.34 µM | [3] 22.5 µM | [5] 26.7 µM | [7] 20 µM | [8] 31.3 µM | [9] 31.7 µM
inactive: [1] | [4] | [6]

CC(C)(C)OOC(=O)c1ccccc1
active: [1] 20 µM | [2] 32.9 µM | [3] 7.15 µM
not listed: [10]
inactive: all other assays above

CCN(CC)N=O
not listed: [10]
inactive: all other assays above

ClC1=C(Cl)C2(Cl)C3C(Cl)C=CC3C1(Cl)C2(Cl)Cl (stereo not given)
active: [1] 13.4 µM | [2] 8.26 µM | [3] 9.78 µM | [4] 30.2 µM | [5] 15.3 µM | [6] 28.6 µM | [7] 27.3 µM | [8] 24.6 µM | [9] 14 µM | [10] 14.6 µM

Nc1ccc(Cc2ccc(N)cc2)cc1
not listed: [10]
inactive: all other assays above

O=C(Oc1ccc(Br)cc1)N1CCN2CCC1CC2
inactive: all assays above

CNC(=O)Oc1cccc2c1OC(C)(C)C2
inactive: all assays above

COc1cc(C=O)cc2c1[C@H](COC(N)=O)[C@]1(OC(C)=O)ON2C[C@H]2[C@@H]1N2C(C)=O
active: [1] 0.565 µM | [2] 1 µM | [3] 0.144 µM | [4] 11.6 µM | [5] 13 µM | [6] 3.36 µM | [7] 20 µM | [8] 2.26 µM | [9] 2.21 µM

CCCCCOC(=O)c1ccccc1C(=O)OCCCCC
active: [2] 4.45 µM
not listed: [10]
inactive: all other assays above

Nc1ccc(Cl)cc1N
active: [2] 9.2 µM
inactive: all other assays above

Brc1ccc(Oc2ccccc2)cc1
inactive: all assays above

OCCCl
inactive: all assays above

Cc1ccc([N+](=O)[O-])cc1
inactive: all assays above

C[N+](C)(C)CC1CO1 (stereo not given)
not listed: [10]
inactive: all other assays above
